{"source": "PubChem BioAssay AID1347426", "about": "(Functional Genomics Laboratory (NCATS/FGL), 2020)", "note": "Screen size: about 31,000 sequences; about 1,400 (4.5%) were called active. This is one part of a sample in which actives are shown more often than they occur. Unmarked numbers belong to inactive results.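 How the source made its calls: active means median seed-adjusted z-score above 1 or below -1; inactive means the rest.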", "data": [{"test": "Novel Modifiers of Survival Motor Neuron (SMN) Protein: Gene Identification via Genome-wide siRNA Screen;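 further: luminescence tracks full-length SMN protein made from the SMN2 reporter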", "settings": "HEK293T SMN2-luciferase reporter, siRNA knockdown, 72 h; actives lie on both sides", "method_in_brief": "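HEK293T cells stably expressing an SMN2 splicing/cDNA-luciferase reporter were reverse-transfected with a druggable-genome siRNA library and read by luminescence at 72 hours; hits defined by MAD score above 1.0 or below -1.0.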", "values": [{"sequence": "CAUUCUGUGGUGAAACAUUTT against SCLY", "median seed-adjusted z-score": 0.00396}, {"sequence": "UGGACAACUUUGUACCUAATT against EBP", "median seed-adjusted z-score": 0.017}, {"sequence": "GGUCAUGCAGGGUUGGAAATT against ALDH1B1", "median seed-adjusted z-score": 0.105}, {"sequence": "AACUCUUCAGGUGAAGAUATT against SLC8A2", "median seed-adjusted z-score": 0}, {"sequence": "GCUUCCCGAUUAACUGAAATT against MECP2", "median seed-adjusted z-score": -0.332}, {"sequence": "CAGCGGAUGUGUUCAGUCUTT against PKMYT1", "median seed-adjusted z-score": 0.65}, {"sequence": "CAAACGGGCUCAUCAUAAUTT against MAX", "median seed-adjusted z-score": 0.0949}, {"sequence": "GACGAGACCUCUUCUCUCATT against ART1", "median seed-adjusted z-score": 0.0033}, {"sequence": "GCUGAUUUUUGCUAAUAAATT against ARL5A", "median seed-adjusted z-score": 0}, {"sequence": "GGUGCAAGAGAGUCCGUUUTT against D2HGDH", "median seed-adjusted z-score": -0.637}, {"sequence": "CACUUGAUCUCUUAACCAUTT against 10-Sep", "median seed-adjusted z-score": 0.571}, {"sequence": "CGAGAGUUACUUACAAGAATT against RAN", "median seed-adjusted z-score": "-3.09 (active)"}, {"sequence": "CAAUGUUUACUACAAUGAATT against TUBB2B", "median seed-adjusted z-score": 0.935}, {"sequence": "AGCUACCGAUGGAAGAGGATT against CLK3", "median seed-adjusted z-score": "-1.11 (active)"}, {"sequence": "CAUCAGCUUCCGCAACUUUTT against LRP3", "median seed-adjusted z-score": "-1.05 (active)"}, {"sequence": "GAGUCACAAUUGAUCCGGATT against TOP2A", "median seed-adjusted z-score": -0.187}, {"sequence": "GGUUGUUGGUUGGACUGUUTT against GDE1", "median seed-adjusted z-score": -0.256}, {"sequence": "GGCACGGUUUUGGUCGAAATT against FREM2", "median seed-adjusted z-score": 0.143}, {"sequence": "GCUUCGAAUGGAUCUAGAATT against MYH8", "median seed-adjusted z-score": 0.0648}, {"sequence": "CCUCUUACACUUUUCCGAATT against PECI", "median seed-adjusted z-score": -0.0254}, {"sequence": "CCAGUACCAAAGUUGAUAATT against RB1", "median seed-adjusted z-score": 0.49}, {"sequence": "GAGUUAAGUGAUAAGUAUATT against ZNF639", "median seed-adjusted z-score": 0.182}, {"sequence": "GGCGAAAAAUUGCUACCGATT against PSMC2", "median seed-adjusted z-score": "-1.96 (active)"}, {"sequence": "CGACAAUGCGGUCAACCUUTT against CD28", "median seed-adjusted z-score": -0.993}, {"sequence": "GCACAUGUUUGGAGGAUUUTT against ZNRF2", "median seed-adjusted z-score": 0}, {"sequence": "GGAUGGAGACUACGAGUUUTT against STK4", "median seed-adjusted z-score": 0.652}, {"sequence": "CCAAUUCUACAAAAGCAAATT against SRD5A3", "median seed-adjusted z-score": -0.165}, {"sequence": "GGAAGAAAAUAGUGCUGCATT against BARX1", "median seed-adjusted z-score": "1.63 (active)"}, {"sequence": "CACUCACUGUUCCUAUCAATT against STAMBPL1", "median seed-adjusted z-score": 0.13}, {"sequence": "GCAAUUGUCUGAUUAAUCATT against MB", "median seed-adjusted z-score": 0.504}, {"sequence": "GGAUGCGUUGAAUAAGUUUTT against MGAT4A", "median seed-adjusted z-score": 0.134}, {"sequence": "GGCGACAGAUGUGAAAGAATT against LDLR", "median seed-adjusted z-score": -0.142}, {"sequence": "GCGGCUCCAUUUACCAGAATT against VDAC1", "median seed-adjusted z-score": 0.133}, {"sequence": "GACUGAUGCUUUGACUGAATT against NPTX2", "median seed-adjusted z-score": 0.0558}, {"sequence": "GCAGUGUAAUGGUAUCCGATT against VLDLR", "median seed-adjusted z-score": 0.0487}, {"sequence": "CAUCAGGAAUUACGGGACATT against GPR123", "median seed-adjusted z-score": 0}, {"sequence": "CCAACAAGGUAGACCCAUUTT against PSMC5", "median seed-adjusted z-score": "-1.06 (active)"}, {"sequence": "GGAAAUGAGUGUCUGAACATT against CHMP6", "median seed-adjusted z-score": "-1.81 (active)"}, {"sequence": "CGAGAGGGCUGUUUCCAAATT against LIMS3", "median seed-adjusted z-score": -0.078}, {"sequence": "GCUUCAGAGUCAACGGACATT against MICB", "median seed-adjusted z-score": 0.162}, {"sequence": "GGAGGCUAAUGGUUGCUUUTT against ARPC1B", "median seed-adjusted z-score": 0}, {"sequence": "CUACUCAACAGACAUAAUATT against TRIP13", "median seed-adjusted z-score": "1 (active)"}, {"sequence": "GGAAAGCAACAUACAGACATT against FABP6", "median seed-adjusted z-score": 0.122}, {"sequence": "GCAUGGGUUUUAUUAUAUATT against CCL11", "median seed-adjusted z-score": -0.221}, {"sequence": "UCACAGUCACAUACAGAGATT against SNRPD3", "median seed-adjusted z-score": "-2.69 (active)"}, {"sequence": "GCAAUUGAAUAUUGGAGUUTT against MED17", "median seed-adjusted z-score": "-2.06 (active)"}, {"sequence": "GUAUAUCAGUUCCAGUUUATT against RANBP3", "median seed-adjusted z-score": -0.211}, {"sequence": "CGCCCAACCUUACUACCUUTT against TXNDC14", "median seed-adjusted z-score": "-2.39 (active)"}, {"sequence": "GGCCUUACCAAUCAUCAUUTT against SLC28A2", "median seed-adjusted z-score": -0.076}, {"sequence": "GCUCAAGAGCUUGCACAGATT against SLC25A42", "median seed-adjusted z-score": "-1.02 (active)"}, {"sequence": "CACGGAUUCUUGUUGGAAATT against RAB33B", "median seed-adjusted z-score": -0.758}, {"sequence": "GCAAAGCUAUUGCAUUGAATT against HSDL2", "median seed-adjusted z-score": -0.0717}, {"sequence": "CCACGGUGAUAACAGACAUTT against ALDH8A1", "median seed-adjusted z-score": 0.0628}, {"sequence": "GGAACAUCUUUGUACCUAUTT against NARG1", "median seed-adjusted z-score": "-1.02 (active)"}, {"sequence": "CCCUGUUAGUAACGGCAAATT against OBFC2B", "median seed-adjusted z-score": -0.061}, {"sequence": "CAAGAUAUAUAUACGCCUATT against NPY1R", "median seed-adjusted z-score": 0.76}, {"sequence": "CCUACUAUGUGAGCAAUGATT against EEF1G", "median seed-adjusted z-score": -0.206}, {"sequence": "GCAGAGAUCUUUGUAGUCUTT against FTSJ3", "median seed-adjusted z-score": 0.437}, {"sequence": "GGAUCAGUAUGGGCAAAGATT against CALB1", "median seed-adjusted z-score": 0.191}, {"sequence": "CAGAUGUGGUGAUGCGUGATT against DMBX1", "median seed-adjusted z-score": -0.207}, {"sequence": "CAGUACAGGUUGAGUCAAATT against LRRFIP1", "median seed-adjusted z-score": -0.181}, {"sequence": "GAUCAUUGAGAACACGUAUTT against RNF121", "median seed-adjusted z-score": -0.53}, {"sequence": "CCAAUUCCAGGUUAACUUUTT against S100A7A", "median seed-adjusted z-score": 0.212}, {"sequence": "GGUUGGUGUUCGAUGAGUATT against ANXA6", "median seed-adjusted z-score": "-1.01 (active)"}, {"sequence": "GCUCGGUCUGGUGAACUAATT against KLF3", "median seed-adjusted z-score": 0.628}, {"sequence": "CCCUCAAUUUGGUCUGUUUTT against SPINK2", "median seed-adjusted z-score": -0.431}, {"sequence": "CCAGGUCUCGAAAACCAAATT against EN2", "median seed-adjusted z-score": 0.319}, {"sequence": "GCAUUGGUAAAAUUGCUAATT against AVIL", "median seed-adjusted z-score": -0.127}, {"sequence": "ACAUAGCCGUGUCCAGGUATT against GLYCTK", "median seed-adjusted z-score": 0.0328}, {"sequence": "CAUAGUAGAUCAAAUCUUATT against ZNF284", "median seed-adjusted z-score": 0.21}, {"sequence": "GCUCUUGGAUUAAAAGGUATT against STAR", "median seed-adjusted z-score": 0.478}, {"sequence": "AGAUACUCACGGACAUUAUTT against COASY", "median seed-adjusted z-score": 0}, {"sequence": "GAGUGAGAGCUGUAGAAAATT against CREB3", "median seed-adjusted z-score": 0.0509}, {"sequence": "GAAUCUACAGGAAACGAGATT against SETD8", "median seed-adjusted z-score": "-1.52 (active)"}, {"sequence": "CGCUGUUCAAUGAACUAUATT against GBA2", "median seed-adjusted z-score": 0.143}, {"sequence": "GGUACAAAGCAAUCGGACATT against GUCA2B", "median seed-adjusted z-score": -0.146}, {"sequence": "AGGGAGGUGUUUAACGGCATT against HMOX1", "median seed-adjusted z-score": 0.45}, {"sequence": "GUAUGACCUAAAAACCGAATT against MTRR", "median seed-adjusted z-score": -0.381}, {"sequence": "GAUGGGUAAAUGUACAUAUTT against KCNIP4", "median seed-adjusted z-score": -0.401}, {"sequence": "CAGAGGAGCUACAAAAGUATT against MX1", "median seed-adjusted z-score": "-1.49 (active)"}, {"sequence": "CGUCAACGAUCGGAAGAAATT against TTLL9", "median seed-adjusted z-score": 0.0534}, {"sequence": "CAUUCGGUAUUUUAUUCUATT against SNRPD1", "median seed-adjusted z-score": "-2.97 (active)"}, {"sequence": "CCACCUACAGAGUGUCCUATT against EMID2", "median seed-adjusted z-score": 0.0465}, {"sequence": "GUAUCUCAACAUCAAACUATT against LSM2", "median seed-adjusted z-score": "-1.48 (active)"}, {"sequence": "CACUUACCAAGGAUACCAATT against PHC2", "median seed-adjusted z-score": 0.177}, {"sequence": "CCAAUACAGUGGAACCUAUTT against ATXN1", "median seed-adjusted z-score": -0.024}, {"sequence": "GCUUGAGUAUAGAUAAAGATT against PAM", "median seed-adjusted z-score": 0}, {"sequence": "CAACAGAAUAUGCCGUAUATT against SNRPA1", "median seed-adjusted z-score": "-2.71 (active)"}, {"sequence": "GAUCGUUGCAAAGUUCUUATT against CPSF6", "median seed-adjusted z-score": "-2.38 (active)"}, {"sequence": "CAGCGAUUUUAAAUCGUAUTT against HSD17B13", "median seed-adjusted z-score": -0.329}, {"sequence": "GGAGAGUUAAGAUCAAUGUTT against KCNB2", "median seed-adjusted z-score": "1.22 (active)"}, {"sequence": "CUCCUAUAAGAAAUCAAUATT against FLVCR1", "median seed-adjusted z-score": 0.197}, {"sequence": "GGUCUAACUCAAUAAUGGATT against REV3L", "median seed-adjusted z-score": 0.062}, {"sequence": "CAGUGUUAGUACUCGAUAATT against EXT2", "median seed-adjusted z-score": -0.127}, {"sequence": "GAUGAUAGCCAAACCCUCATT against ZNF626", "median seed-adjusted z-score": 0.185}, {"sequence": "AGGGCUUCUUGAAUCUCUATT against GSTO2", "median seed-adjusted z-score": 0.142}, {"sequence": "UGCUGACUUUUAACCCACATT against CDK4", "median seed-adjusted z-score": 0.346}, {"sequence": "GGACGGAAAACAGUCUUAATT against OAS2", "median seed-adjusted z-score": 0.0758}, {"sequence": "AGAUGUUCUUAAGACCAAATT against PACSIN2", "median seed-adjusted z-score": 0.73}, {"sequence": "GGCUUAUGGGUGUUCGGAUTT against POLK", "median seed-adjusted z-score": -0.102}, {"sequence": "GGAAGUACAUGAACGCAGUTT against EFTUD1", "median seed-adjusted z-score": "-1.39 (active)"}, {"sequence": "CCUUUAACCAGUCUGCACATT against ZNF85", "median seed-adjusted z-score": "-1.01 (active)"}, {"sequence": "GCAGAUGGUUAUAAGCACATT against GLA", "median seed-adjusted z-score": -0.494}, {"sequence": "AGACUAUGAUAGAAUCCCATT against LGI3", "median seed-adjusted z-score": -0.0189}, {"sequence": "CAUUGAACGCAGUCCCUUUTT against FLNC", "median seed-adjusted z-score": 0.00217}, {"sequence": "CCUUGUUUAUCAUAAGGGATT against ZNF613", "median seed-adjusted z-score": -0.189}, {"sequence": "GGCUUUCAUUGAGCAGGAATT against ATP6V1E2", "median seed-adjusted z-score": -0.162}, {"sequence": "GGAACAGGCUAUCAGAACATT against TTC8", "median seed-adjusted z-score": 0}]}]}
